# Results from PubChem BioAssay.
# Values without a mark were called inactive. For some of these results: Entries with a potency or affinity are not part of this list. The source made the active and inactive calls. Unless noted, how the calls were made is not given here.
# What was measured:
# [1] = antimalarial activity against Dd2 strain (AID 2302;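 active means growth inhibition above 50% at the single 2 µM test dose, taken to imply half-maximal potency below 2 µM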;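 further: 0% = DMSO untreated growth and 100% = chloroquine plus artemisinin killed control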); settings: P. falciparum Dd2 in RBCs, LDH growth readout, 72 h; at 2 µM; active compounds read high
# [2] = HepG2 cytotoxicity, primary screen, cytotoxicity control for P. falciparum antimalarial project, cell-based, ATP luminescence (AID 2303;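 active means inhibition above 50%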;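 further: 0% = DMSO wells and 100% = digitonin-killed cells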); settings: HepG2 viability, 24-48 h, at 10 µM, active compounds read high
# [3] = biological target: L-lactate dehydrogenase (Plasmodium falciparum (isolate CDC / Honduras)) (UniProt Q27743); assay: PfLDH activity inhibition – cell lysate, 3D7 strain, counter-screen for P. falciparum growth inhibition project (AID 2304);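 further: 0% = vehicle and 100% = reference inhibitor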; settings: P. falciparum 3D7 crude extract, LDH APAD/NBT absorbance; at 2 µM; active compounds read high
# [4] = inhibition of 3D7 malaria parasite growth – strain 3D7 (AID 2306);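 further: 0% = DMSO wells and 100% = chloroquine plus artemisinin control wells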; settings: P. falciparum 3D7 erythrocytic growth, LDH absorbance, 72 h; at 2 µM; active compounds read high
# [5] = biological target: Calcium-dependent protein kinase 1 (Plasmodium falciparum (isolate 3D7)) (UniProt P62344); assay: PfCDPK1 kinase inhibitors, biochemical, TCAMS library (AID 1159585; cut-off not given, nearly all actives have IC50 up to about 0.98 µM;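 further: inhibitors leave more ATP so luminescence rises with inhibition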); settings: recombinant PfCDPK1, Kinase-Glo ATP depletion luminescence
# [6] = biological target: Plasmodium falciparum protein kinase 6 (PK6, PF3D7_1337100) (UniProt Q8IDW1); assay: PfPK6 kinase inhibitors, biochemical, TCAMS library (AID 1159586); settings: recombinant PfPK6, Kinase-Glo ATP depletion luminescence
# [7] = biological target: Protein kinase 7 (PK7), Plasmodium falciparum 3D7 (PF3D7_0213400) (UniProt Q7YTF7); assay: inhibition of Plasmodium PK7 catalytic activity – biochemical, TCAMS antimalarial set, Kinase-Glo luminescence (AID 1159587); settings: recombinant PfPK7, Kinase-Glo ATP depletion luminescence
# [8] = biological target: Calcium-dependent protein kinase 4 (Plasmodium falciparum (isolate 3D7)) (UniProt Q8IBS5); assay: PfCDPK4 kinase inhibitors, biochemical, TCAMS library (AID 1159588; cut-off not given, nearly all actives have IC50 up to about 0.91 µM); settings: recombinant PfCDPK4, Kinase-Glo ATP depletion luminescence
# Sequence of Calcium-dependent protein kinase 4 (Plasmodium falciparum (isolate 3D7)) (Q8IBS5 whole entry, looked up): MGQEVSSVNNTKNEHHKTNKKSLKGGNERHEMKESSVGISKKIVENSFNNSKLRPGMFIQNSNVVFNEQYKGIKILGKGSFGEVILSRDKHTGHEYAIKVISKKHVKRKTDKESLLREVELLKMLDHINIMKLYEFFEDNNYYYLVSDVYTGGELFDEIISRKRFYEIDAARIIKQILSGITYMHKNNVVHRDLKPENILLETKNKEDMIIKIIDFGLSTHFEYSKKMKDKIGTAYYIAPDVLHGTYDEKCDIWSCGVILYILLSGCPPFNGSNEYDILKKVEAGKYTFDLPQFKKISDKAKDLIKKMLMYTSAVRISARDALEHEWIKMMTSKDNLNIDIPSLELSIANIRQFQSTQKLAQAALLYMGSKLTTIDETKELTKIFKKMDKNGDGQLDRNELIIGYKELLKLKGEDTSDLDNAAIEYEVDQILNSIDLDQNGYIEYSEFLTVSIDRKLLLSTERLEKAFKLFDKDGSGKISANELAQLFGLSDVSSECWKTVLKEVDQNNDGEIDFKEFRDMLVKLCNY
# Sequence of L-lactate dehydrogenase (Plasmodium falciparum (isolate CDC / Honduras)) (Q27743 whole entry, looked up): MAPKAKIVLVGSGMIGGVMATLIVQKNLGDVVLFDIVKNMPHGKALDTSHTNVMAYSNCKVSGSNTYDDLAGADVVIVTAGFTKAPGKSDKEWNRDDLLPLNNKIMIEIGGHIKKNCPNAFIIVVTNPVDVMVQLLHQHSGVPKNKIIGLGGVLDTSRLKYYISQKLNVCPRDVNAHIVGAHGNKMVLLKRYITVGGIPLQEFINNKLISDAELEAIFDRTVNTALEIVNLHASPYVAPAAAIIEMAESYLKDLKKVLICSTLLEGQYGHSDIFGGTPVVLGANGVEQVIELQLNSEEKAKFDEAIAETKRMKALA
# Sequence of Plasmodium falciparum protein kinase 6 (PK6, PF3D7_1337100) (Q8IDW1 1-305): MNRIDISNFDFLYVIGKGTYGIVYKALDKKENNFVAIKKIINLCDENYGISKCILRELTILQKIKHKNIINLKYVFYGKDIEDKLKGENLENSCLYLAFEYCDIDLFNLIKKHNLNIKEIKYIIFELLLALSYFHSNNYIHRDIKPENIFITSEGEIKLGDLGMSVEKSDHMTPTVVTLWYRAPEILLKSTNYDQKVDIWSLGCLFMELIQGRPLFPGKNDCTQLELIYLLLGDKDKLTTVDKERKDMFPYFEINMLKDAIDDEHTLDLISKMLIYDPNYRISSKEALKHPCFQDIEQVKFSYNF
# Sequence of Protein kinase 7 (PK7), Plasmodium falciparum 3D7 (PF3D7_0213400) (Q7YTF7 1-343): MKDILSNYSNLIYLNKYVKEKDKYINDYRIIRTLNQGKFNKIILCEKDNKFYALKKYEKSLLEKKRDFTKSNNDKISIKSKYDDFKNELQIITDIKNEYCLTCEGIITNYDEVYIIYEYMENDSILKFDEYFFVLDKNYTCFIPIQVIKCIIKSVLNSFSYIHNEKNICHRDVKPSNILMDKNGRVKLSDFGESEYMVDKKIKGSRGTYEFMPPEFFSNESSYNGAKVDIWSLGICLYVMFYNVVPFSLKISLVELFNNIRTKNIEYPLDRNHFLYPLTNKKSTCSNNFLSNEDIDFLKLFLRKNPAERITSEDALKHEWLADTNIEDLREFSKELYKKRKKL
# Sequence of Calcium-dependent protein kinase 1 (Plasmodium falciparum (isolate 3D7)) (P62344 whole entry, looked up): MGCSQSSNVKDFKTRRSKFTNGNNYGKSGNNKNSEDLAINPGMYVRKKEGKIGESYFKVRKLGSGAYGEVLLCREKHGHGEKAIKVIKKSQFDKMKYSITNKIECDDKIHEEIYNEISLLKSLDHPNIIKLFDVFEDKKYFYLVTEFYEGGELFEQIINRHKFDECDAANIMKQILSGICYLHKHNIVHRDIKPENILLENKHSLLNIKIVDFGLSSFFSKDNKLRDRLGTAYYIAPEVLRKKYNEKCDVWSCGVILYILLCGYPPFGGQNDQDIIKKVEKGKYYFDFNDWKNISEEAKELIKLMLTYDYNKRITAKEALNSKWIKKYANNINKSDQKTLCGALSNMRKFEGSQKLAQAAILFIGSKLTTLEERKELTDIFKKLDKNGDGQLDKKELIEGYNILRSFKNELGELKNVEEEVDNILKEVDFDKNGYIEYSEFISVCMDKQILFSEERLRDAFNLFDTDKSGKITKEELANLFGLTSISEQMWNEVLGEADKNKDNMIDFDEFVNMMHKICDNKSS
Compound,growth inhibition [1],inhibition [2],inhibition [3] [%],growth inhibition [4],outcome [5],outcome [6],outcome [7],outcome [8]
COc1ccc(C2CC(c3ccccc3O)=NN2C(=O)c2ccco2)cc1OC (stereo not drawn),68% (active),11%,1,96% (active),inactive,inactive,inactive,inactive
CN(C)CCN(C)Cc1cccc(-c2ccc3c(Nc4ccc(F)cc4Cl)ccnc3c2)c1,100% (active),53% (active),0,101% (active),inactive,inactive,inactive,inactive
CCc1c(CCNCCCC(C)CCNCCc2ccc(OC)c(OC)c2CC)ccc(OC)c1OC (stereo not drawn),27%,99% (active),1,100% (active),inactive,inactive,inactive,inactive
Cc1cccc(C)c1CNc1ccnc2cc(C#N)ccc12,99% (active),20%,-1,100% (active),inactive,inactive,inactive,inactive
CCOc1ccc(C(=O)N2CCOC(CCN3CCC4(CCc5ccccc54)CC3)(c3ccc(Cl)c(Cl)c3)C2)cc1 (stereo not drawn),25%,25%,1,81% (active),inactive,inactive,inactive,inactive
CC(C)Cn1c(Sc2ccc(C#N)c([N+](=O)[O-])c2)nnc1-c1cccs1,32%,9%,5,90% (active),inactive,inactive,inactive,inactive
CC(C)(C)c1ccc(CN2CCC(CNC(=O)c3cc(-c4ccccc4Cl)cs3)C2)cc1 (stereo not drawn),56% (active),33%,1,101% (active),inactive,inactive,inactive,inactive
O=C(/C=C/c1ccc(Cl)c(Cl)c1)NCC(CCCN1CCC(c2c[nH]c3ccccc23)CC1)c1ccccc1 (stereo not drawn),46%,98% (active),3,100% (active),inactive,inactive,inactive,inactive
Cc1c(C(=O)[C@@H]2C[C@H]2CN2CCC(N3CCCC3)CC2)sc2ccccc12,9%,16%,0,94% (active),inactive,inactive,inactive,inactive
Cc1ccc2c(Cc3cnc(N)nc3N)cc(C)c(N)c2n1,92% (active),-19%,-2,91% (active),inactive,inactive,inactive,inactive
O=C(NC1CC1)c1cnc(N2CCN(Cc3c(F)cccc3Cl)CC2)c(Cl)c1,93% (active),0%,-2,93% (active),inactive,inactive,inactive,inactive
CC(=O)c1nccc(C)c1N,-1%,10%,1,92% (active),inactive,inactive,inactive,inactive
O=C(NCCCCCN1CCC(c2ccc(O)cc2)CC1)c1ccc(-c2ccccc2)cc1,-7%,28%,-1,92% (active),inactive,inactive,inactive,inactive
COC(=O)c1cc(NC(=O)Nc2ccc(Cn3ncc(N4CCCNCC4)c(Cl)c3=O)cc2)cc(C(=O)OC)c1,90% (active),-3%,3,96% (active),inactive,inactive,inactive,inactive
CCN(CC)CC(O)Cc1c2ccc([N+](=O)[O-])cc2nc2cc(OC)c(OC)cc12 (stereo not drawn),37%,41%,-6,100% (active),inactive,inactive,inactive,inactive
Brc1cc(Br)c2c(c1)C(NCCCNC1CCNc3c(Br)cc(Br)cc31)CCN2 (stereo not drawn),25%,18%,-1,98% (active),inactive,inactive,inactive,inactive
Nc1oc2c(CN3CCCCCC3)c(O)ccc2c(=O)c1-c1nc2ccccc2s1,99% (active),12%,4,100% (active),inactive,inactive,inactive,inactive
COc1ccc(-c2nc3nc4ccccc4cc3[nH]2)c(OCC(O)CNC(C)C)c1 (stereo not drawn),96% (active),19%,-1,98% (active),inactive,inactive,inactive,inactive
COc1cccc(-c2cnc(-c3ccncc3)nc2C2CCN(Cc3ccc(NC(C)=O)cc3)CC2)c1,-3%,17%,0,89% (active),inactive,inactive,inactive,inactive
OCCC1CCN(Cc2ccc(-c3ccc(-c4nc5ccccc5[nH]4)cc3)cc2)CC1,98% (active),35%,2,99% (active),inactive,inactive,inactive,inactive
Cc1cc(NCCC(=O)Nc2ccccc2)nc(NCCOc2ccccc2)n1,9%,5%,0,100% (active),inactive,inactive,inactive,inactive

Compound,growth inhibition [1],inhibition [2],inhibition [3] [%],growth inhibition [4],outcome [5],outcome [6],outcome [7],outcome [8]
CC(=O)Nc1nc(C(=O)Nc2cccc(-c3ccc(-c4nc5ccc(F)cc5[nH]4)cc3)c2)cs1,32%,54% (active),-4,101% (active),inactive,inactive,inactive,inactive
O=C(Nc1ccc2c(c1)OCO2)c1cc(-c2cccnc2)cnc1NCc1ccc2c(c1)OCO2,1%,2%,2,87% (active),inactive,inactive,inactive,inactive
Clc1nc2ccccn2c1C=Cc1ccc2ccccc2n1,75% (active),-31%,-6,86% (active),inactive,inactive,inactive,inactive
Cc1cc2c(cc1C(F)(F)F)N(C(=O)Nc1cc(OCCN(C)C)cc(C(F)(F)F)c1)CC2,19%,16%,0,101% (active),inactive,inactive,inactive,inactive
COc1cc(C(=O)N2CCN(C(C)C)CC2)ccc1CN(C)CCCN1CCN(c2cccc(Cl)c2Cl)CC1,87% (active),56% (active),0,101% (active),inactive,inactive,inactive,inactive
CS(=O)(=O)c1ccc(CNCc2ccc(-c3ccc(-c4nc5ccc(C(F)(F)F)cc5[nH]4)s3)cc2)cc1,98% (active),49%,-5,102% (active),inactive,inactive,inactive,inactive
CN1CCN(c2ccc(Nc3c4ccccc4nc4ccccc34)cc2)CC1,94% (active),-3%,-4,100% (active),inactive,inactive,inactive,inactive
O=C(c1cncc(-c2ccccc2)c1)N(Cc1cncn1Cc1ccccc1F)CC1CC1,0%,-5%,-4,100% (active),inactive,inactive,inactive,inactive
CN1CCN(CCCN(Cc2csc(-c3ccc(CNCc4ccccc4)cc3)n2)C(=O)c2cc(F)cc(F)c2)CC1,53% (active),60% (active),-2,97% (active),inactive,inactive,inactive,inactive
CN(CCO)Cc1ccc(-c2ccc(NS(=O)(=O)c3cccc4cccnc34)cc2)cc1,84% (active),28%,-1,99% (active),inactive,inactive,inactive,inactive
Cc1cccc2[nH]c(-c3ccc(-c4ccc(CNCc5ccccc5)cc4)s3)nc12,87% (active),22%,-1,103% (active),inactive,inactive,inactive,inactive
CC(C)NCc1cccc(-c2cccc(-c3nc4ccc(F)cc4[nH]3)c2)c1,85% (active),20%,2,101% (active),inactive,inactive,inactive,inactive
O=C(NC1CCC(N2CCC(c3nc4ccccc4s3)CC2)CC1)c1cc2ccccc2[nH]1 (stereo not drawn),37%,23%,-1,94% (active),inactive,inactive,inactive,inactive
CC1(C)N=C(N)N=C(N)N1OCC=Cc1ccccc1,96% (active),62% (active),-3,94% (active),inactive,inactive,inactive,inactive
Cc1cccc(CNc2nc(C)cc(N[C@@H](Cc3ccccc3)C(=O)NCCc3ccccc3)n2)c1,85% (active),24%,2,99% (active),inactive,inactive,inactive,inactive
O=C(NC1CCN(Cc2ccccc2)CC1)c1ccc(-c2nc3cc(Cl)c(F)cc3[nH]2)s1,99% (active),28%,3,101% (active),inactive,inactive,inactive,inactive
COc1ccc2nccc(NN=Cc3cccc([N+](=O)[O-])c3)c2c1,98% (active),4%,-8,100% (active),inactive,inactive,inactive,inactive
c1ccc(CNCc2ccc(-c3ccc(-c4nc5ccccc5[nH]4)cc3)cc2)cc1,93% (active),32%,1,101% (active),inactive,inactive,inactive,inactive
O=C(Nc1ccc(Cl)c(C(F)(F)F)c1)N[C@H]1CCN(CCCCCNC(=O)[C@@H]2C[C@H]2c2ccc(Cl)c(Cl)c2)C1,-2%,39%,0,94% (active),inactive,inactive,inactive,inactive
Cc1cnc(CN(Cc2ccc(-c3ccc(CNCCc4ccc(S(C)(=O)=O)cc4)cn3)cc2)C(=O)c2nn(-c3ccccc3)nc2C)cn1,21%,11%,0,84% (active),inactive,inactive,inactive,inactive
